Compounds without any hit were thinned out: in the full panel of roughly 79,000, 15% have a hit. A number with no mark means an inactive call. The source made the active and inactive calls. Cut-off read from the data, not from the text of the source: active = growth inhibition above about 70%; inactive = the rest.
How the values were obtained:
[1] = NCI Yeast Anticancer Drug Screen. Data for the rad50 strain (AID 155);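 note: 0% = growth of vehicle-only cultures of the same strain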; conditions: S. cerevisiae rad50 strain growth inhibition; at 50.0 µM; hits give high values
Outline: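 Growth of the mutant yeast was measured after compound exposure and referenced to vehicle-treated cultures.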

[2] = NCI Yeast Anticancer Drug Screen. Data for the mec2-1 strain (AID 157); conditions: S. cerevisiae mec2-1 strain, at 50.0 µM, hits give high values
Outline: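 Compounds were applied to mec2-1 yeast cells. Their growth was then compared with that of vehicle-treated cultures to give growth inhibition.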

[3] = NCI Yeast Anticancer Drug Screen. Data for the sgs1 mgt1 strain (AID 161);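 note: 0% = growth of cultures given vehicle only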; conditions: S. cerevisiae sgs1 mgt1 strain, at 50.0 µM, hits give high values
Outline: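 Growth of a repair-deficient yeast mutant was monitored after compound treatment and expressed as inhibition relative to vehicle-treated cultures.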

[4] = NCI Yeast Anticancer Drug Screen. Data for the cln2 rad14 strain (AID 165);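 note: 0% = growth equal to vehicle treated cultures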; conditions: S. cerevisiae cln2 rad14 strain, at 50.0 µM, hits give high values
Outline: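 Strain: cln2 rad14 yeast, altered in cell cycle control and DNA damage repair. Read-out: growth inhibition vs vehicle.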

[5] = NCI Yeast Anticancer Drug Screen. Data for the bub3 strain (AID 167); conditions: S. cerevisiae bub3 mutant strain, at 50.0 µM, hits give high values
Outline: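 Whole-cell yeast assay. The mutant strain was incubated with compounds, and growth inhibition was determined by comparison with vehicle-treated cells.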

[6] = NCI Yeast Anticancer Drug Screen. Data for the mlh1 rad18 strain (AID 175); conditions: S. cerevisiae mlh1 rad18 strain growth inhibition; at 50.0 µM; hits give high values
Outline: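 A repair-deficient yeast strain is exposed to test compound, and growth is scored relative to vehicle-treated controls.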

SMILES: O=C(O)C(Cl)Cl
- growth inhibition [1]: -1.6%
- growth inhibition [2]: -29.6%
- growth inhibition [3]: 4.45%
- growth inhibition [4]: -10.1%
- growth inhibition [5]: -1.6%
- growth inhibition [6]: 9.45%

SMILES: Cc1cccc(NC(N)=S)c1
- growth inhibition [1]: 11.6%
- growth inhibition [2]: 1.55%
- growth inhibition [3]: 5.65%
- growth inhibition [4]: -4.35%
- growth inhibition [5]: -8.15%
- growth inhibition [6]: 8.35%

SMILES: N=C(N)N.[O]=[Cr](=[O])([OH])[OH]
- growth inhibition [1]: 29.4%
- growth inhibition [2]: -39.9%
- growth inhibition [3]: 37.5%
- growth inhibition [4]: 10.6%
- growth inhibition [5]: 26.8%
- growth inhibition [6]: 30.6%

SMILES: COc1ccc2ccc([Se]c3ccc4ccc(OC)cc4c3)cc2c1
- growth inhibition [1]: -1.25%
- growth inhibition [2]: -22.4%
- growth inhibition [3]: -1.85%
- growth inhibition [4]: 4.45%
- growth inhibition [5]: 7.55%
- growth inhibition [6]: -1.1%

SMILES: c1ccc(P2(c3ccccc3)=NSN=S=N2)cc1
- growth inhibition [1]: -4.75%
- growth inhibition [2]: -8.7%
- growth inhibition [3]: -8.65%
- growth inhibition [4]: -16.6%
- growth inhibition [5]: 1.35%
- growth inhibition [6]: -1.45%

SMILES: CN1CCC2(CC1)C(C#N)C(=O)NC(=O)C2C#N (stereo unspecified)
- growth inhibition [1]: 19.8%
- growth inhibition [2]: 3%
- growth inhibition [3]: 11.7%
- growth inhibition [4]: 22.9%
- growth inhibition [5]: 9.05%
- growth inhibition [6]: 7.75%

SMILES: NC(=Nc1ccccc1)Nc1ccccc1 (tested in a mixture with another compound)
- growth inhibition [1]: -1.65%
- growth inhibition [2]: -12.1%
- growth inhibition [3]: 1.7%
- growth inhibition [4]: 13.2%
- growth inhibition [5]: 6.4%
- growth inhibition [6]: 6.35%

SMILES: C[C@@H]1C[C@@H](O)[C@]2(O)O[C@@H]3C[C@@]4(C=O)[C@@H](CC[C@@H]5[C@@H]4CC[C@]4(C)[C@@H](C6=CC(=O)OC6)CC[C@]54O)C[C@H]3O[C@@H]2O1
- growth inhibition [1]: -7.25%
- growth inhibition [2]: -16.6%
- growth inhibition [3]: 27.4%
- growth inhibition [4]: -4.55%
- growth inhibition [5]: -15.2%
- growth inhibition [6]: -96.5%

SMILES: CCC(C(C)C)C1NC1C(C)C1CCC2C3CC=C4CC(OC(C)=O)CCC4(C)C3CCC12C (stereo unspecified)
- growth inhibition [1]: 95.8% (active)
- growth inhibition [2]: 99.2% (active)
- growth inhibition [3]: 99.1% (active)
- growth inhibition [4]: 98.3% (active)
- growth inhibition [5]: 98.6% (active)
- growth inhibition [6]: 98.7% (active)

SMILES: CN(C)C(=S)Oc1ccc(Cl)cc1S(=O)(=O)F
- growth inhibition [1]: 53.6%
- growth inhibition [2]: 14.2%
- growth inhibition [3]: 32.4%
- growth inhibition [4]: 20.4%
- growth inhibition [5]: -6.7%
- growth inhibition [6]: 9.6%

SMILES: Cc1nc2ccccc2c(=O)n1-c1ccccc1Cl
- growth inhibition [1]: 7.15%
- growth inhibition [2]: -4.65%
- growth inhibition [3]: -6.75%
- growth inhibition [4]: 12.9%
- growth inhibition [5]: 15.9%
- growth inhibition [6]: 9.8%

SMILES: COc1ccc(C(CC(=O)O)CC(=O)c2ccc(N(CCCl)CCCl)cc2)cc1 (stereo unspecified)
- growth inhibition [1]: 54%
- growth inhibition [2]: 22.7%
- growth inhibition [3]: 24.8%
- growth inhibition [4]: 74.7% (active)
- growth inhibition [5]: 87.3% (active)
- growth inhibition [6]: 68.5%

SMILES: c1ccc2c(C3NCCc4[nH]cnc43)cccc2c1 (stereo unspecified)
- growth inhibition [1]: 3.7%
- growth inhibition [2]: 1.85%
- growth inhibition [3]: -9.45%
- growth inhibition [4]: -18.3%
- growth inhibition [5]: -32%
- growth inhibition [6]: 4.65%

SMILES: FC(F)(F)c1ccc2c(c1)N(CCCl)c1ccccc1S2
- growth inhibition [1]: 4.3%
- growth inhibition [2]: -8.05%
- growth inhibition [3]: -2.4%
- growth inhibition [4]: -79.2%
- growth inhibition [5]: 1.5%
- growth inhibition [6]: -4.6%

SMILES: Cc1cc(S(=O)(=O)F)ccc1O
- growth inhibition [1]: -3%
- growth inhibition [2]: -6.2%
- growth inhibition [3]: -16.5%
- growth inhibition [4]: -42.8%
- growth inhibition [5]: -2.6%
- growth inhibition [6]: -1.3%

SMILES: CC(C)N(C(C)C)P(OCCC#N)OC1CC(n2cnc3c(=O)[nH]cnc32)OC1COC(=O)NCCCCCCNC(=O)OC(C)(C)c1ccc(-c2ccccc2)cc1 (stereo unspecified)
- growth inhibition [1]: -11.2%
- growth inhibition [2]: -26.4%
- growth inhibition [3]: -27%
- growth inhibition [4]: 10%
- growth inhibition [5]: 12.8%
- growth inhibition [6]: -18.4%

SMILES: [CH3][Hg][O]C(C)=O
- growth inhibition [1]: 99.5% (active)
- growth inhibition [2]: 99.9% (active)
- growth inhibition [3]: 99.7% (active)
- growth inhibition [4]: 99.5% (active)
- growth inhibition [5]: 99.7% (active)
- growth inhibition [6]: 99.7% (active)

SMILES: CCCCCCCCCCCCN(C)C
- growth inhibition [1]: 45.4%
- growth inhibition [2]: 28.7%
- growth inhibition [3]: 35.9%
- growth inhibition [4]: -6.2%
- growth inhibition [5]: 29.1%
- growth inhibition [6]: 37.9%

SMILES: CC(Br)CN(CC(C)Br)c1ccc(-c2ccccc2)cc1 (stereo unspecified)
- growth inhibition [1]: 38.5%
- growth inhibition [2]: 30%
- growth inhibition [3]: 12.6%
- growth inhibition [4]: 35.7%
- growth inhibition [5]: 15.6%
- growth inhibition [6]: 21.7%

SMILES: C=CCOC(=O)Cc1ccccc1
- growth inhibition [1]: 20.5%
- growth inhibition [2]: -5.35%
- growth inhibition [3]: 4.9%
- growth inhibition [4]: -31.9%
- growth inhibition [5]: -39.2%
- growth inhibition [6]: -3.9%

SMILES: CC(SC(C)C(=O)N/N=C/c1ccc(N(CCCl)CCCl)cc1)C(=O)N/N=C\c1ccc(N(CCCl)CCCl)cc1 (stereo unspecified)
- growth inhibition [1]: -0.45%
- growth inhibition [2]: -0.55%
- growth inhibition [3]: -6.05%
- growth inhibition [4]: -10.7%
- growth inhibition [5]: 5.05%
- growth inhibition [6]: 26.1%

Reference: PubChem BioAssay (NCI)
